An excerpt weighted towards active compounds, which were near 19% of everything screened.
DT40 TDP1 no CPT: qHTS for Inhibitors of human tyrosyl-DNA phosphodiesterase 1 (TDP1): qHTS in cells in absence of CPT; DT40 Tdp1-/- hTDP1 cells, no CPT, ATP luminescence, 48 h; Potency, µM (highest dose often 46.2 µM), without a hit: at the highest dose activity change, negative = growth inhibition, usual class: inhibitors; 420,000 tested, 15% active; AID 686978, 2013; note: potency is the fitted concentration of half-maximal effect; % is set by controls: 0 for no effect and ±100 for the full control effect; nearly all actives have a fitted effect of over 55% in size
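Readout: luminescence from CellTiter-Glo after 30 min in the dark at RT. Cells: DT40 Tdp1-/- with stable hTDP1, 400/well. Exposure: compounds alone, ≥48 hr, 37 °C.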
S-ASM inh: Inhibitors of Secretory Acid Sphingomyelinase (S-ASM): qHTS; Sphingomyelin phosphodiesterase (Homo sapiens), P17405; placental ASM, HMU-PC fluorogenic substrate, 60 min; Potency, µM (top dose mostly 57.5 µM), without a hit: at the highest dose activity change, negative = inhibition, usual class: inhibitors; 340,000 tested, 0.006% active; AID 504937, 2011; note: potency is the fitted concentration of half-maximal effect
Target sequence (P17405 47-631 limits assumed): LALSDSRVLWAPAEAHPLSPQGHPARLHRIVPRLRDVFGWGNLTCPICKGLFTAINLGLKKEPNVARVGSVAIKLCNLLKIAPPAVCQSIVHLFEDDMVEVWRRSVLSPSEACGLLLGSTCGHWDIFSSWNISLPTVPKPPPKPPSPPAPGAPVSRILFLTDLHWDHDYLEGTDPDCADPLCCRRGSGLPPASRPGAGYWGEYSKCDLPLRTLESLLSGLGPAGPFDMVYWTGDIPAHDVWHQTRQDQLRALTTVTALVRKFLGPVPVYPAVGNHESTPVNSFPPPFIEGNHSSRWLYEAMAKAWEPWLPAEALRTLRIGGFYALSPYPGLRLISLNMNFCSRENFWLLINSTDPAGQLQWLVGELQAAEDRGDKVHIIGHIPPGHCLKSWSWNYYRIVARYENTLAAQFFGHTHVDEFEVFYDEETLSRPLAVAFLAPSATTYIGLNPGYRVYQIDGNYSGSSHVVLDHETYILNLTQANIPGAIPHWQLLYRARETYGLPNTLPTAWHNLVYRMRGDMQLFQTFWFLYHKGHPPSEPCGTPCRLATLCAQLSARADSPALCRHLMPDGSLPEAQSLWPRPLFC
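HMU-PC0 cleavage (9 uM final) by human placental ASM, 60 min at 37 °C following 10 min compound exposure at RT; stopped at pH 10, fluorescence Ex 386/Em 447 nm.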
DT40 TDP1 CPT: qHTS for Inhibitors of human tyrosyl-DNA phosphodiesterase 1 (TDP1): qHTS in cells in presence of CPT; chicken DT40 Tdp1-/-;hTDP1 cells + 20 nM CPT, ATP luminescence, 48 h; Potency, µM (titrated, usually from 46.2 µM), for the others: at the highest dose activity change, negative = growth inhibition, most hits filed as inhibitors; 420,000 tested, 12% active; note: potency is the fitted concentration of half-maximal effect; % is set by controls: 0 for no effect and ±100 for the full control effect; nearly all actives have a fitted effect of over 55% in size
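Chicken DT40 Tdp1-/- cells complemented with human TDP1, 400 cells/well, exposed to compounds plus 20 nM camptothecin for at least 48 h at 37 C; viability read as ATP content by CellTiter-Glo luminescence.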
HepG2 viability: qHTS for Inhibitors of TGF-b: Cytotox Counterscreen; Potency, µM (titrated, usually from 46.1 µM), inactives show at the highest dose activity change, negative = cytotoxicity, hits mostly cytotoxic; AID 588856, 2011; 410,000 tested, 0.76% active; HepG2 CAGA-GFP viability, ATP luminescence, 18 h; note: potency is the fitted concentration of half-maximal effect
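HepG2 CAGA-GFP cells (1000/well, DMEM with 1% FBS) received compound, then TGF-beta at 500 pg/mL final, and were incubated 18 hours at 37 degrees C. Viability was read by CellTiter-Glo luminescence. Media-only wells were set as complete cell-killing and DMSO as no toxicity.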
IL-1B inflam inh: qHTS for Inhibitors of Inflammasome Signaling: IL-1-beta AlphaLISA Primary Screen; AID 743279, 2014; 360,000 tested, 4.7% active; THP-1 LPS/ATP IL-1B secretion, AlphaLISA, 16 h; active compounds read low; activity change, % at 57.5 µM; in the data active = activity change below about -50%; inconclusive = mostly about -30% to -49%; note: % is set by controls: 0 for no effect and ±100 for the full control effect
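Secreted IL-1B measured by AlphaLISA bead assay after 16 h compound exposure of THP-1 cells; compounds (final up to 57.5 uM) added 1 h before LPS (250 ng/mL) and ATP (1.25 mM) stimulation; lower signal means less secretion.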
TGFb SMAD3 inh: qHTS for Inhibitors of TGF-b | 410,000 tested, 1.2% active | HepG2 CAGA-GFP TGF-b/SMAD3 reporter, GFP fluorescence, 18 h; TGF-beta stimulated, 500 pg/mL final | Potency, µM (titrated, usually from 46.1 µM), for the others: top-dose activity, negative = inhibition, hits mostly inhibitors | AID 588855, 2011; note: potency is the fitted concentration of half-maximal effect; % is set by controls: 0 for no effect and ±100 for the full control effect; nearly all actives have a fitted effect of over 65% in size
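TGF-beta reporter screen: HEPG2 CAGA-GFP, 1% FBS, 500 pg/mL TGF-beta final, 18 h; per-cell GFP summed per well; curves fitted and categorized by class.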
* hit, by the source's call; ? = inconclusive; . = not tested or not shown. Unless noted, calls come from the whole dose curve; as a rule, active = well fitted curve in the direction sought with a large enough effect; inconclusive = small, poorly fitted or top-dose-only effect, or another doubt; inactive = no such curve, though single readings can be large; an effect the other way counts as inactive or inconclusive.

SMILES	DT40 TDP1 no CPT	S-ASM inh	DT40 TDP1 CPT	HepG2 viability	IL-1B inflam inh	TGFb SMAD3 inh
Cc1nn(CC(C)C)c(Cl)c1C(=O)N(c1ccc(Cl)cc1F)S(C)(=O)=O	?	0.5%	-5.7%	-21.4%	?	?
CCC(C)(C)n1nnnc1CN1CCN(C(c2ccccc2)c2ccccc2)CC1	20.6µM*	-2.9%	?	-19.4%	11.0	-2.0%
COc1cccc(OC)c1OCCOc1ccccc1OC(C)C	?	-0.7%	?	10.5%	16.0	-5.3%
Nc1c(Br)c(=O)[nH]c(=O)n1-c1ccc(F)cc1	23.1µM*	2.8%	-99.0%	-3.3%	1.6	0.7%
O=C(COC(=O)/C=C/c1ccc(F)cc1)Nc1cccc(S(=O)(=O)N2CCCC2)c1	?	-14.9%	?	-7.6%	2.7	-9.3%
CCOc1ccccc1C(=O)Nc1ccccc1C(N)=O	-23.1%	1.9%	-23.1%	2.3%	-8.9	-3.0%
CS(=O)(=O)c1ccc2nc(NC(=O)CCNC(=O)c3ccc([N+](=O)[O-])cc3)sc2c1	-15.8%	-0.7%	3.5%	-19.5%	41.3	?
Cc1ccc(C(=O)NCC(=O)Nc2ccccc2C)o1	-4.4%	.	8.8%	-30.4%	5.4	-3.0%
COc1cccc(-c2csc(NC(=O)C3CC3)n2)c1	6.51µM*	-3.1%	5.17µM*	-3.8%	10.0	5.3%
Cc1cc2c(cc1C)-n1nnnc1C(N1CCN(C(=O)OCc3ccccc3)CC1)C(=O)N2 (stereo unspecified)	5.8µM*	.	6.51µM*	.	-4.0	.
C=CCNc1nc(Nc2ccc([N+](=O)[O-])cc2)nc(N2CCCC2)n1	?	-13.3%	14.6µM*	-2.5%	-62.8*	-18.1%
Cc1cccc(C)c1-n1nnnc1C1(C)CCC(=O)N1CC1CCCCC1 (stereo unspecified)	?	.	?	.	21.9	.
CCCSc1nnc2c(n1)OC(c1cccs1)Nc1ccc(Br)cc1-2 (stereo unspecified)	-25.8%	.	-8.7%	-6.7%	.	-22.4%
COCCCN(Cc1cc(OC)c(OC)c(OC)c1)C(=S)Nc1cccc(SC)c1	8.2µM*	.	16.4µM*	-17.6%	5.9	-14.1%
CC(C)c1cnc2c(c1SCC(=O)c1ccc(Cl)cc1)c(=O)n(C)c(=O)n2C	23.1µM*	.	18.4µM*	-23.5%	.	-27.7%
O=S(=O)(NCc1ccc(C(F)(F)F)cc1)c1ccc(-n2cnnn2)cc1	-16.2%	-2.3%	?	-15.4%	-0.8	-9.9%
S=c1sc2c(Cl)ncnc2n1-c1ccccc1	10.3µM*	-2.4%	16.4µM*	-85.6%	-96.3*	?
CCOc1cc(C=O)ccc1OS(=O)(=O)c1ccc(NC(C)=O)cc1	18.4µM*	1.4%	?	-28.9%	21.8	-33.8%
CCN(Cc1cc(=O)n2cc(Cl)c(C)c(Cl)c2n1)Cc1nc2ccccc2c(=O)[nH]1	18.4µM*	7.0%	-6.6%	0.0%	33.3	-8.5%
CCn1c(SCc2ccc(F)cc2Cl)nnc1-c1nonc1NC(C)=O	18.4µM*	.	16.4µM*	-13.2%	.	?
CCCCN(C)CCCNC(=O)c1cn(CC)c2ccc(S(=O)(=O)N3CCc4ccccc4C3)cc2c1=O	23.1µM*	-0.8%	20.6µM*	-27.3%	-62.9*	?
CCOC(=O)c1ccc(NC(=O)c2cc3c(=O)n(C)c4ccccc4c3n2C)cc1	0.0%	.	25.2%	2.1%	.	-21.3%
COc1ccc(CNC(=O)CN(Cc2ccccc2)S(=O)(=O)c2ccc(Cl)cc2)cc1	18.4µM*	-2.8%	?	-0.4%	-16.4	?
CCN(CC)S(=O)(=O)c1ccc2c(c1)nc(SCC(=O)N(C)C1CCS(=O)(=O)C1)n2CC (stereo unspecified)	-18.3%	-2.4%	-26.2%	-10.2%	-9.0	-13.0%
Cc1ccc(S(=O)(=O)NN=C2CCCc3ccccc32)cc1	?	.	13.9%	-29.1%	21.4	-11.2%
SMILES	DT40 TDP1 no CPT	S-ASM inh	DT40 TDP1 CPT	HepG2 viability	IL-1B inflam inh	TGFb SMAD3 inh
CCCCn1c(/N=C/c2c[nH]c3ccccc23)nc2ccccc21	20.6µM*	?	?	-94.4%	-52.0*	?
CC(=O)c1ccc2noc(-c3ccccc3)c2c1	-12.4%	51.2%	-9.2%	-41.0%	?	3.4%
COc1ccccc1-c1c(C)c(C)nc(N)c1C#N	-7.8%	-0.4%	2.6%	9.0%	8.1	2.5%
COc1ccc(-c2nc(CN3CCN(C(=O)c4ccco4)CC3)c(C)o2)c(F)c1	?	-1.8%	0.0%	-9.7%	8.9	-3.8%
CC(=O)c1ccc(N2CCN(S(=O)(=O)c3ccc4c(c3)C(Cl)(Cl)C(=O)N4)CC2)cc1	.	.	.	-93.3%	.	22.4µM*
O=C(NC1CCCCC1)c1nc(C2CCNCC2)oc1-c1ccccc1	?	.	?	-1.8%	-66.2*	-4.3%
CC(C)(C)OC(=O)NCCCCCc1nnc(SCc2cccc(F)c2)o1	9.2µM*	-0.6%	?	-14.6%	-9.6	-23.1%
Cc1[nH]n(-c2ccccc2)c(=O)c1C(c1cccc([N+](=O)[O-])c1)c1c(C)[nH]n(-c2ccccc2)c1=O	20.6µM*	-5.8%	?	-7.2%	-84.7*	-20.7%
Cc1cc(C)cc(Nc2nc3ccccc3c(=O)[nH]2)c1	?	-10.6%	-29.9%	-30.2%	-4.8	?
CC(C)NC(=O)c1onc(CSc2nc3ccccc3[nH]2)c1C(=O)NC(C)C	-7.3%	3.8%	-10.8%	0.9%	-3.4	-10.0%

Screens (PubChem)
